# This is one part of a sample in which hits are shown more often than they occur.
# AMPAR-TARP mod: modulators of GluA2-stargazin AMPA receptor complexes, primary screen, cell-based, membrane potential dye; Voltage-dependent calcium channel gamma-2 subunit (Mus musculus) + Glutamate receptor 2 …; HEK293 GluA2+stargazin, membrane potential dye (FDSS), glutamate EC50; hits were called plate by plate, in both directions; calls only at 30 µM; hit rate 3.5% among 40,000; AID 1259245, 2017;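 active = any of four per-well response measures lying three or more SD from its plate-wide compound average, in either direction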
# Target sequence (O88602 whole entry, looked up): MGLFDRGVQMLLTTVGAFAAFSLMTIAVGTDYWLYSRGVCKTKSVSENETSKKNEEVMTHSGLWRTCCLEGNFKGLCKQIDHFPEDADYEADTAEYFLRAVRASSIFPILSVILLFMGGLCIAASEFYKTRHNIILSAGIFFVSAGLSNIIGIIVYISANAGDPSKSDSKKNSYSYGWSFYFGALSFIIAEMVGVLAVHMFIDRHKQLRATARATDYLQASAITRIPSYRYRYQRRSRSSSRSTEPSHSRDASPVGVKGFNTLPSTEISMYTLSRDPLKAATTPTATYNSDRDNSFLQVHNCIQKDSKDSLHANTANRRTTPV
# Target sequence (P19491 whole entry, looked up): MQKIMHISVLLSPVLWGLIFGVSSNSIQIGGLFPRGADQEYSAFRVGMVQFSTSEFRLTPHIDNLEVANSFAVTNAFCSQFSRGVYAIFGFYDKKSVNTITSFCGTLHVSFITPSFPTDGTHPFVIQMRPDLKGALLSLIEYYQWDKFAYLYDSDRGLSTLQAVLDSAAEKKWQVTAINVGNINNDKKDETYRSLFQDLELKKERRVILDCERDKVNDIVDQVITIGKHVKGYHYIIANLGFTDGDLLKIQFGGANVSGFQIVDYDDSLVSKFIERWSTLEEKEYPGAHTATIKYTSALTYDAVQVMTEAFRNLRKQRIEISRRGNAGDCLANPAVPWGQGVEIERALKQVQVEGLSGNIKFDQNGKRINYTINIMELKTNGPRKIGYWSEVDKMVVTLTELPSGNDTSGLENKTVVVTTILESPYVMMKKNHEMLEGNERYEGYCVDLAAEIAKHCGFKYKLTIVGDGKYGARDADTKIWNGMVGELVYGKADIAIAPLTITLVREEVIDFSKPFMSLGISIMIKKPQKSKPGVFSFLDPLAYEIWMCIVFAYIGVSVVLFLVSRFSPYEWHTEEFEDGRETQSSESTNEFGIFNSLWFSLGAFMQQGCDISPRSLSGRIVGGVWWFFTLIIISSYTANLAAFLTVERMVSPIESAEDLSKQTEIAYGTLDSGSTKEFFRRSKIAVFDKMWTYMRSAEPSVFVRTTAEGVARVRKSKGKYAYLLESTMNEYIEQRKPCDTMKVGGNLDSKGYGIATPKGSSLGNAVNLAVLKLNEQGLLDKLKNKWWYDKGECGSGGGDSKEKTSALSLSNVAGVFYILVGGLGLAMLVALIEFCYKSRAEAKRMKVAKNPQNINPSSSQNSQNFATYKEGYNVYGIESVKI
# GIRK2 activator: activators of NPY4-receptor-primed GIRK2 channels, summary, cell-based, HEK293, thallium flux | activation (% efficacy), % for hits at 37.5 µM | AID 1259324, 2017 | 34,000 tested, under 10 active | HEK293 GIRK2/NPY4 cells, thallium flux fluorescence | G protein-activated inward rectifier potassium channel 2 (Homo sapiens), P48051;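 active = primary screen hit, no activity in plain HEK293 cells, and in GIRK2-only cells above 5% efficacy rising with concentration; inactive = the rest, including fluorescent compounds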;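 note: efficacy is normalized control-subtracted fluorescence 15 s after thallium addition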
# * = called active by the depositor; i = inactive; nt = not tested or not shown; + = active, no number; ! = a repeat was not active; [ ] = remark or other dose.
SMILES,AMPAR-TARP mod,GIRK2 activator
Cc1c(C)n2c3c(=O)n(Cc4ccc(F)cc4)c(=O)n(C)c3nc2n1CCCN(C)C,+,i
CCSc1ccccc1C(=O)NC1CNC(=O)C1 (stereo not given),i,nt
COc1cc(/C=C2\Oc3cc(OC(=O)c4ccccc4F)ccc3C2=O)cc(OC)c1OC,+,nt
COc1ccc(S(=O)(=O)CC(=O)Nc2nc3ccc([N+](=O)[O-])cc3s2)cc1,i,i
O=C(CSc1nccn(-c2ccc(Cl)cc2)c1=O)c1ccccc1,i,nt
O=C(NCc1ccccc1)C1CN(C(=O)COc2ccccc2F)C1,i,i
CN(C)C(CNS(=O)(=O)c1ccc2c(c1)OCCO2)c1ccc(F)cc1 (stereo not given),i,nt
Cc1ccc(C(=O)Nc2nnc(-c3cc(C)n(C)n3)o2)cc1C,i,i
COc1ccc(NC(=O)C(=O)NCC(c2cccs2)N(C)C)c(OC)c1 (stereo not given),i,i
O=C(NCc1ccco1)C1CN(c2nc3c(C(F)(F)F)cccc3s2)C1,i,i
O=C(c1nc2ccccc2s1)N(CCc1ccccc1)Cc1ccccn1,+,i
CCOC(=O)C1=C(C)NC(=O)NC1c1ccc(OC)cc1 (stereo not given),i,nt
CC(Oc1ccccc1)C(=O)NCCS(=O)(=O)N1CCN(c2ccccn2)CC1 (stereo not given),i,i
CC(C)N(C(=O)C(=O)c1c[nH]c2ccccc12)C(C)C,i,nt
O=C(CCN1C(=O)c2ccccc2S1(=O)=O)Nc1ccc(C(F)(F)F)cc1,i,i
COc1ccc(Cl)cc1S(=O)(=O)N1CCCCCC1,+,nt
COc1ccc(C(=O)Nc2cc3c4c(c2)CCC(=O)N4CCC3)cc1,i,i
COc1ccc(S(=O)(=O)N2CCN(Cc3nnnn3-c3ccccc3)CC2)cc1OC,i,i
COc1ccc(S(=O)(=O)N2CCN(c3ccc(Nc4cccc(C)n4)nn3)CC2)cc1Cl,+,i
Cn1nc(CNC(=O)c2cccc(C#N)c2)c2ccccc2c1=O,+,i
CCC(=O)N(CCC1(c2ccc(OC)cc2)CCOC(C)(C)C1)Cc1ccc(Cl)cc1 (stereo not given),+,nt
O=C(CSc1nccn(-c2ccc(F)cc2)c1=O)NCc1ccccc1Cl,i,nt
O=C(NCCS(=O)(=O)N1CCN(c2ncccn2)CC1)C1CC1,i,i
O=C(C1CCCO1)N1CCc2ccc(NS(=O)(=O)c3ccc(F)cc3)cc21 (stereo not given),i,i
Cc1ccc(C(=O)N2CCCc3ccccc32)cc1S(=O)(=O)N1CCOCC1,+,nt
SMILES,AMPAR-TARP mod,GIRK2 activator
CC(C)(C)N1CC(c2nc3ccccc3n2CCOc2ccc(Cl)cc2)CC1=O (stereo not given),i,nt
Cn1nc(-c2cccc(NC(=O)c3ccc(S(=O)(=O)N4CCCC4)cc3)c2)ccc1=O,i,i
CC(=O)N1CCCC1c1nc2ccccc2n1CCCOc1c(C)cccc1C (stereo not given),+,i
CCOc1ccc(-n2nnnc2SC(C)C(=O)Nc2ccccc2C#N)cc1 (stereo not given),+,nt
CC(=O)Nc1ccc(NC(=O)CSc2nc(=O)n(CC3CCCO3)c3c2CCCC3)cc1 (stereo not given),i,i
O=C(NCc1ccccc1Cl)C(=O)NCC1CCN(Cc2ccsc2)CC1,i,i
Cc1ccc(NC(=O)C2CCN(c3ccc(-c4ccccc4)nn3)CC2)cc1F,i,i
O=C(Nc1nc(C(=O)N2CCc3ccccc3C2)co1)c1ccco1,+,i
Cn1c(=O)c2cc(C(=O)NCc3ccccc3)sc2n(C)c1=O,i,i
Cc1ccccc1C(=O)N1CCC2(CC1)CC(=O)c1ccccc1O2,+,nt
COc1cc(N2CCN(C(=O)c3cnccn3)CC2)nc(C)n1,i,i
O=C(c1ccc([N+](=O)[O-])o1)N(CCN1CCOCC1)c1nc2c(F)cccc2s1,+,i
COC(=O)c1c(NC(=O)c2cc(C)no2)sc2c1CC(C)(C)NC2(C)C,nt,i
CN(Cc1nc2ccccc2n1CC(=O)N(C)c1ccccc1)C(=O)c1ccco1,nt,i
Cc1ccc(-c2nnc(CN3CCC(Cc4ccccc4)CC3)o2)cc1,+!,i
CCOc1cccc2sc(N(Cc3ccccn3)C(=O)CS(=O)(=O)c3ccc(OC)cc3)nc12,i,nt
O=C(Cc1cc(-c2ccc(F)cc2F)on1)Nc1ccon1,i,i
CN(C)c1ccc(N2CCN(C(=O)c3ccc(S(N)(=O)=O)cc3)CC2)nn1,+,i
COc1ccc(CNC(=O)Cn2nc3c(c2NC(=O)c2ccc(C)c(C)c2)CSC3)cc1,i,i
Cc1ccnc(NC(=O)Cc2cc(-c3ccccc3F)on2)c1,+,i
COc1ccc(Cl)cc1NC(=O)Cn1c(C2CC2)nc2c(cnn2-c2ccccc2)c1=O,nt,i
CCCN(CCC)S(=O)(=O)c1cc(C(C)C)c(C)cc1OC,i,nt
CCOC(=O)CCn1c(=O)c2c(nc3n(-c4cc(OC)ccc4OC)c(C)cn23)n(C)c1=O,i,nt
CN1CCN(c2nc(Nc3cccc(O)c3)nc3ccccc23)CC1,+,nt
Cn1c(=O)c2cc(C(=O)NCCc3ccc(S(N)(=O)=O)cc3)sc2n(C)c1=O,+,i
SMILES,AMPAR-TARP mod,GIRK2 activator
O=C(Cc1cc(-c2ccccc2)on1)NCc1ccc2c(c1)OCO2,nt,i
Cc1nc(NC(=O)Cc2c(C)[nH]c(=O)[nH]c2=O)sc1C(=O)Nc1ccccc1,i,i
COc1ccc(S(=O)(=O)N2CCC(C(=O)Nc3sc4c(c3C(N)=O)CCCC4)CC2)cc1,i,i
O=C(c1cccs1)N(CCCn1ccnc1)c1nc2ccccc2s1,i,i
CCn1c(SCC(=O)N2CCN(C(c3ccccc3)c3ccccc3)CC2)nc2ccccc2c1=O,+,nt
COc1cccc(C(CNC(=O)Nc2ccccc2)N2CCOCC2)c1 (stereo not given),i,i
O=C(CN1C(=O)CCC1=O)NCCC(O)c1ccccc1 (stereo not given),i,i
COc1ccc(CNC(=O)c2sccc2S(=O)(=O)N2CCN(c3ccccc3F)CC2)cc1,nt,i
CCCCc1ccc(NC(=O)Cn2cc(OC)c(=O)cc2CSc2ncccn2)cc1,i,i
CCOC(=O)c1ccccc1NC(=O)CSc1c(CC(C)C)cnc2c1c(=O)n(C)c(=O)n2C,+,nt
CCOc1ccc(C(=O)N2CCC3(CC2)NC(=O)N(CCc2ccccc2)C3=O)cc1,i,i
CCCc1nnsc1C(=O)N1CCN(Cc2nc(-c3ccc(F)cc3)cs2)CC1,+,i
COc1cc2nc(SCc3cccc([N+](=O)[O-])c3)n3nc(C)nc3c2cc1OC,nt,i
Cc1cc(C)c2sc(NC(=O)/C=C\c3ccccc3)nc2n1,+,i
COc1cccc(C(=O)Nc2ccc3c(c2)N(C(=O)c2ccco2)CC3)c1OC,i,i
O=C(c1nc2ccccc2s1)N1CCC(c2ccsc2)CC1,i,i
CN1CC(NS(=O)(=O)Cc2cccc(F)c2)CC1=O (stereo not given),nt,i
COCC(C)(O)CNC(=O)c1c(F)cccc1F (stereo not given),+,i
CCOc1ccccc1NC(=O)CSc1nnnn1-c1cccc(C)c1,+!,i
